Records with an inconclusive call do not appear. Where a call stands in place of a potency, no number is given. The source made the active and inactive calls. Calls follow the shape of the dose curve; as a rule, active = well fitted cell-killing curve with a large enough effect in the repeat runs; inconclusive = weak or mixed curves, or effect the other way; inactive = flat fitted curve, though single readings scatter.

In PubChem BioAssay (Tox21) one finds Potency data, which are given here for 67 compounds.

The nature of experiment [1]: cAMP Responsive Elements (CRE) small molecule antagonists, cell-based qHTS assay: qHTS cell viability counter screen (AID 2060913). Also: nearly all actives have a fitted effect of over 40% in size. In outline: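 Viability of NKH477-stimulated (0.25 uM final) CRE-bla HEK293T cells is measured by CellTiter-Glo luminescence following 3 hrs compound exposure at 37 C.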
For orientation: Quantitative high-throughput screening tests each substance at several concentrations.

The nature of experiment [2]: cAMP Responsive Elements (CRE) small molecule agonists, cell-based qHTS assay: qHTS cell viability counter screen (AID 2060914). Also: nearly all actives have a fitted effect of over 50% in size. The method in brief: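 Luminescence read-out (CellTiter-Glo, 30 min RT) of ATP-based viability in CRE-bla HEK 293T cells, run in the same wells as the β-lactamase reporter assay after 3 h compound treatment at 37 °C.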

For `C#C[C@]1(O)CC[C@H]2[C@@H]3CCc4cc(OC)ccc4[C@H]3CC[C@@]21C`, the Potency entry in experiment [1] and in experiment [2] was “inactive” throughout.
Regarding `CC(O)COC(C)(C)C` (centres undefined), the Potency result in experiment [1] and in experiment [2] was “inactive” throughout.
For `Nc1ccc(Nc2ccccc2)cc1`, the Potency result in experiment [1] and in experiment [2] was “inactive” in each case.
Take `COc1ccc([N+](=O)[O-])cc1N`: the Potency entry in experiment [1] and in experiment [2] was “inactive” each time.
`CC(CN(C)C)C(C)(O)Cc1ccc(Cl)cc1` (centres undefined): the Potency entry in experiment [1] and in experiment [2] was “inactive” throughout.
In the case of `CCN(CC)CCNC(=O)c1cc(S(C)(=O)=O)ccc1OC`, the Potency entry in experiment [1] and in experiment [2] was “inactive” throughout.
Consider `CCCCCCC(O)CCCCCCCCCCC(=O)O` (centres undefined), for which the Potency entry in experiment [1] and in experiment [2] was “inactive” each time.
With `CCCC(C)CC` (centres undefined), the Potency result in experiment [1] and in experiment [2] was “inactive” each time.
With `Nc1[nH]c(=O)ncc1F`, the Potency entry in experiment [1] and in experiment [2] was “inactive” in each case.
For the compound `NC(=O)NS(=O)(=O)c1ccc(N)cc1`, the Potency entry in experiment [1] and in experiment [2] was “inactive” in each case.
As to `Nc1cc([N+](=O)[O-])ccc1O`, the Potency result in experiment [1] and in experiment [2] was “inactive” throughout.
Regarding `O=c1cc(CO)occ1O`, the Potency entry in experiment [1] and in experiment [2] was “inactive” each time.
For the compound `CCCCS`, the Potency entry in experiment [1] and in experiment [2] was “inactive” throughout.
With `Cc1occc1S`, the Potency result in experiment [1] and in experiment [2] was “inactive” throughout.
On to `C=CC(=O)NC(C)(C)CS(=O)(=O)O`, for which the Potency result in experiment [1] and in experiment [2] was “inactive” in each case.
On to `N[C@H](Cc1c[nH]c2ccccc12)C(=O)O`, for which the Potency result in experiment [1] and in experiment [2] was “inactive” in each case.
Consider `COC[C@H](c1ccc(C(F)(F)F)cc1)N1CCN(C2(C)CCN(C(=O)c3c(C)ncnc3C)CC2)C[C@H]1C`, for which the Potency entry in experiment [1] and in experiment [2] was “inactive” each time.
Take `CCc1cc2cc(OC)c(OC)cc2c(Cc2ccccc2)n1`: the Potency entry in experiment [1] and in experiment [2] was “inactive” each time.
For `O=C(O)CC(C(=O)O)C(CC(=O)O)C(=O)O` (centres undefined), the Potency entry in experiment [1] and in experiment [2] was “inactive” each time.
Take `O[C@@H](COc1cccc2ncccc12)CN1CCN(C2c3ccccc3[C@@H]3[C@H](c4ccccc42)C3(F)F)CC1` (some centres undefined): the Potency entry in experiment [1] and in experiment [2] was “inactive” in each case.
Regarding `CC(C)Nc1cccnc1N1CCN(C(=O)c2cc3cc(NS(C)(=O)=O)ccc3[nH]2)CC1`, the Potency result in experiment [1] and in experiment [2] was “inactive” each time.
For the compound `O=C1Cc2cc(CCN3CCN(c4nsc5ccccc45)CC3)c(Cl)cc2N1`, the Potency entry in experiment [1] and in experiment [2] was “inactive” in each case.
Consider `O=C(O)c1ccccc1`, for which the Potency entry in experiment [1] and in experiment [2] was “inactive” in each case.
For `c1ccc(Oc2ccccc2)cc1`, the Potency entry in experiment [1] and in experiment [2] was “inactive” in each case.
Consider `Cc1ccc(/C=N/n2c(-c3ccccc3)csc2=S)cc1`, for which the Potency result in experiment [1] and in experiment [2] was “inactive” each time.
On to `CN(C)CCN(Cc1cccs1)c1ccccn1`, for which the Potency entry in experiment [1] and in experiment [2] was “inactive” throughout.
With `CNC(=O)c1cnn(-c2nc(N)c3ncn([C@@H]4O[C@H](CO)[C@@H](O)[C@H]4O)c3n2)c1`, the Potency entry in experiment [1] and in experiment [2] was “inactive” in each case.
`CC(=O)N[C@@H](Cc1ccc(O)cc1)C(=O)O`: the Potency result in experiment [1] and in experiment [2] was “inactive” in each case.
In the case of `CN=C(NC#N)NCCSCc1csc(N=C(N)N)n1`, the Potency entry in experiment [1] and in experiment [2] was “inactive” each time.
Consider `CN(C)[C@@H]1C(=O)C(C(N)=O)=C(O)[C@@]2(O)C(=O)C3=C(O)c4c(O)cccc4C[C@H]3C[C@@H]12`, for which the Potency entry in experiment [1] and in experiment [2] was “inactive” each time.
As for `CC(O)CNCC(C)O` (centres undefined), the Potency result in experiment [1] and in experiment [2] was “inactive” each time.
`CCN(CC)CCCC(C)Nc1c2ccc(Cl)cc2nc2ccc(OC)cc12` (centres undefined): the Potency result in experiment [1] and in experiment [2] was “inactive” each time.
For `NCCS(=O)(=O)O`, the Potency entry in experiment [1] and in experiment [2] was “inactive” in each case.
`NC(N)=N/N=C/c1c(Cl)cccc1Cl`: the Potency result in experiment [1] and in experiment [2] was “inactive” throughout.
Turning to `CCCCCCCCSCC`, the Potency entry in experiment [1] and in experiment [2] was “inactive” in each case.
Turning to `CCCCc1cc2ccccc2c(OCCN(C)C)n1`, the Potency entry in experiment [1] and in experiment [2] was “inactive” in each case.
On to `O=C(O)c1cc2ccccc2cc1O`, for which the Potency result in experiment [1] and in experiment [2] was “inactive” throughout.
As to `CCCCCCCCCCCCN1CCCCCC1=O`, the Potency result in experiment [1] and in experiment [2] was “inactive” each time.
On to `CCC(=O)O[C@]1(C(=O)CCl)[C@@H](C)C[C@H]2[C@@H]3CCC4=CC(=O)C=C[C@]4(C)[C@@]3(F)[C@@H](O)C[C@@]21C`, for which the Potency entry in experiment [1] and in experiment [2] was “inactive” each time.
Consider `CC(C)C(=O)OCCOc1ccccc1`, for which the Potency result in experiment [1] and in experiment [2] was “inactive” each time.
For the compound `CC1(C)Cc2cccc(N)c2O1`, the Potency result in experiment [1] and in experiment [2] was “inactive” each time.
For `CCCCCCC1CCC(=O)O1` (centres undefined), the Potency entry in experiment [1] and in experiment [2] was “inactive” each time.
On to `C[Si](C)(C)O[Si](O)(O)O`, for which the Potency entry in experiment [1] and in experiment [2] was “inactive” throughout.
With `OC12N=C(c3ccccc3)SC1Cc1cc(Cl)ccc12` (centres undefined), the Potency entry in experiment [1] and in experiment [2] was “inactive” in each case.
As for `CCOC(=O)[C@H](CCc1ccccc1)N[C@@H](C)C(=O)N1Cc2cc(OC)c(OC)cc2C[C@H]1C(=O)O`, the Potency result in experiment [1] and in experiment [2] was “inactive” each time.
As to `CCc1c2c(nc3ccc(OC(=O)N4CCC(N5CCCCC5)CC4)cc13)-c1cc3c(c(=O)n1C2)COC(=O)[C@]3(O)CC`, the Potency entry in experiment [1] and in experiment [2] was “inactive” each time.
Regarding `CCOc1ncc(F)c(=O)[nH]1`, the Potency result in experiment [1] and in experiment [2] was “inactive” each time.
`Nc1nc(CC(=O)O)cs1`: the Potency result in experiment [1] and in experiment [2] was “inactive” throughout.
Turning to `C=CCNCC=C`, the Potency entry in experiment [1] and in experiment [2] was “inactive” throughout.
Consider `C=CN1CCCCCC1=O`, for which the Potency result in experiment [1] and in experiment [2] was “inactive” in each case.
For the compound `CC(C)(N=C=O)c1cccc(C(C)(C)N=C=O)c1`, the Potency result in experiment [1] and in experiment [2] was “inactive” each time.
Take `CC1=Nc2ccc3ccccc3c2C1(C)C`: the Potency entry in experiment [1] and in experiment [2] was “inactive” each time.
`O=C(c1ccccc1)c1ccccc1`: the Potency entry in experiment [1] and in experiment [2] was “inactive” throughout.
For the compound `CC1Cc2ccccc2N1NC(=O)c1ccc(Cl)c(S(N)(=O)=O)c1` (centres undefined), the Potency result in experiment [1] and in experiment [2] was “inactive” each time.
`Cc1cn([C@H]2C[C@H](F)[C@@H](CO)O2)c(=O)[nH]c1=O`: the Potency result in experiment [1] and in experiment [2] was “inactive” throughout.
Consider `O=C(O)CP(=O)(O)O`, for which the Potency entry in experiment [1] and in experiment [2] was “inactive” in each case.
As for `CCOCCn1c(N2CCCN(C)CC2)nc2ccccc21`, the Potency entry in experiment [1] and in experiment [2] was “inactive” throughout.
With `CC(=O)CC(=O)N(C)C`, the Potency result in experiment [1] and in experiment [2] was “inactive” throughout.
In the case of `CCc1ccc(C)nc1`, the Potency entry in experiment [1] and in experiment [2] was “inactive” throughout.
Consider `C[C@@H](O)[C@H]1C(=O)N2C(C(=O)O)=C(SCCN=CN)C[C@H]12`, for which the Potency entry in experiment [1] and in experiment [2] was “inactive” throughout.
Turning to `O=[N+]([O-])c1ccc(/C=C/c2ccc([N+](=O)[O-])cc2S(=O)(=O)O)c(S(=O)(=O)O)c1`, the Potency result in experiment [1] and in experiment [2] was “inactive” throughout.
In the case of `N#CC1(O)CCCCC1`, the Potency result in experiment [1] and in experiment [2] was “inactive” throughout.
As to `c1cc(C(c2ccc(OCC3CO3)cc2)C(c2ccc(OCC3CO3)cc2)c2ccc(OCC3CO3)cc2)ccc1OCC1CO1` (centres undefined), the Potency entry in experiment [1] and in experiment [2] was “inactive” each time.
On to `c1ccc(C[n+]2cccc3ccccc32)cc1`, for which the Potency result in experiment [1] and in experiment [2] was “inactive” each time.
Regarding `CO[C@H]1C=CO[C@@]2(C)Oc3c(C)c(O)c4c(O)c(cc(O)c4c3C2=O)NC(=O)/C(C)=C\C=C/[C@H](C)[C@H](O)[C@@H](C)[C@@H](O)[C@@H](C)[C@H](OC(C)=O)[C@@H]1C`, the Potency entry in experiment [1] and in experiment [2] was “inactive” throughout.
On to `c1ccc(COCc2ccccc2)cc1`, for which the Potency entry in experiment [1] and in experiment [2] was “inactive” throughout.
Take `Cc1cn[nH]c1`: the Potency result in experiment [1] and in experiment [2] was “inactive” in each case.
